A number with no mark means an inactive call. Calls of active or inactive are those of the source.
Note: test concentration not given here.

A short description of one assay: growth effects on S. cerevisiae YJM789 – YJM789 clinical isolate, OD600, 24 h, basal, primary screen (AID 1089).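 Note: growth of clinical yeast isolate S. cerevisiae YJM 789 seeded 1000 cells per well.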 Conditions: higher = more signal, called active from +8 up or from −8 down.
`CCOC(=O)C[C@H]1[C@H](OC(=O)c2ccccc2-c2ccccc2)[C@@H](NC(=O)c2ccc3ccccc3n2)c2cc(OCCCO)ccc2N1C(=O)c1ccc2ccccc2n1`: the z-score is -0.717. On the same count and under the same terms, to `[N-]=[N+]=NCc1ccccc1C[C@]1(C(=O)NCC(O)CO)N=C(c2ccc(OCCCO)cc2)O[C@H]1c1ccccc1CN=[N+]=[N-]` (some centres undefined) belongs -0.331; to `C[n+]1ccc(CCCO)cc1`, 0.654. Still for that read-out and setting: the figure for `CCCC[C@@H]1C[C@H]1[C@@H](NC(=O)c1ccccc1)c1ccc(Cl)cc1` is 0.222.

For the molecule `C=C(CCCC)/C(=C/C[C@@H](OC(C)=O)c1ccc(CO)o1)c1cc(C(=O)OC)ccc1OC`, the z-score was 0.562. Still for that read-out and setting: the figure for `CC(C)OC(=O)CC(=O)CC(O)c1cccc(C#N)c1` (centres undefined) is -2.17; for `COC(=O)[C@@]1(Cc2ccccc2)[C@H]2c3cc(C(=O)N4CCCC4)[nH]c3C[C@H]2CN1C(=O)c1ccccc1` it is -0.202.

With `COc1c(C)cc(-c2cc3c(c(-c4ccccc4)n2)[Si](C(C)C)(C(C)C)OC3)cc1C`, the z-score was 0.105. On the same count and under the same terms, to `C=CC[C@@]1(C(=O)N2CCCCC2)N=C(c2ccc(OCCCO)cc2)O[C@@H]1c1ccccc1` belongs -2.83; to `CN(C)CCCNC(=O)[C@@H]1c2ccccc2C(=O)N(Cc2ccc(OC(F)(F)F)cc2)[C@H]1c1ccc(CO)cc1`, -1.02.

The nature of a further assay: S. pombe growth modifiers, basal conditions – strain 972, OD600, 24 h, no modulator, primary screen (AID 1090).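 Note: basal condition with compound alone and no growth modifier present.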 Conditions: S. pombe 972 growth, higher = more signal, called active from +8 up or from −8 down.
As for `COC(=O)[C@@]1(Cc2ccc(F)cc2)[C@H]2c3cc(C(=O)N4CCCC4)n(CCc4c[nH]c5ccc(OC)cc45)c3C[C@H]2CN1C(=O)c1ccccc1`, the z-score was -0.156.

Take `COCCOC(=O)N1C(=O)[C@@]2(c3cc(C#CC4(O)CCCCCC4)ccc31)[C@H](C(=O)N1CCCCCCC1)[C@H]1C(=O)O[C@H](c3ccccc3)[C@H](c3ccccc3)N1[C@@H]2c1ccc(OCCO)cc1`: the z-score is 0.638. As to `COC(=O)Cn1c(C(=O)N2CCCC2)cc2c1C[C@H]1CN(C(=O)c3ccccc3)[C@@](Cc3ccc(F)cc3)(C(=O)OC)[C@@H]21`, the z-score is 0.562. As for `NC(=O)N1C(=O)C2C(C1=O)C1C=C(c3ccc(CO)cc3)C2C(C2CC2)N1Cc1sc2ccccc2c1Cl` (centres undefined), the z-score is -2.31. Same read-out and setting: the figure for `CC=CC(O)C1C=CC2C(=O)N(C)C(=O)C2N1Nc1ccc([N+](=O)[O-])cc1[N+](=O)[O-]` (centres undefined) is 0.325; for `CN(C)CCCNC(=O)[C@@]1(c2ccc([N+](=O)[O-])cc2)CC(=O)N(CC23CC4CC(CC(C4)C2)C3)[C@@H]1c1ccc(CO)cc1` it is -20.2 (active). The same measure, in the same setting: to `C=CC1c2cc(O)c(OC)cc2CCN1Cc1sc2ccccc2c1Cl` (centres undefined) belongs -19.2 (active); to `CC(C)C(=C=CC[C@@H](O)c1ccccc1OCCO)C[C@@H](O)COCc1ccccc1`, -20.5 (active). On the same count and under the same terms, the figure for `C=CCN1C(=O)[C@]2(CC=C)N=C(c3ccc(OCCCO)cc3)O[C@@H]2c2ccccc21` is -2.79; for `Cc1ccc(S[C@]2(C(=O)NCc3ccccc3)CC(=O)N(C(C)C)[C@@H]2c2ccc(CO)cc2I)cc1` it is -1.38. On to `CO[C@H]1O[C@H](CO)[C@@H](OC(=O)Nc2ccc(C(F)(F)F)cc2)[C@H](OC(=O)Nc2ccc3c(c2)OCO3)[C@H]1OC(=O)Nc1ccc2c(c1)OCO2`, for which the z-score was 0.908.

Regarding `CN1C2C=C(CCCO)C(C3C(=O)N(C(N)=O)C(=O)C32)C1c1cccs1` (centres undefined), the z-score was 1.1. Same read-out and setting: to `COC(=O)C(CC#Cc1ccc2c(c1)[C@]1(C(=O)N2)[C@H](C(=O)O)[C@H]2C(=O)O[C@H](c3ccccc3)[C@H](c3ccccc3)N2[C@@H]1c1ccccc1OCCO)C(=O)OC` belongs 0.324. Still for that read-out and setting: the figure for `CC(C)CCC[C@@H](C)[C@H]1CC[C@@]2(C)C3=C(CC[C@]12C)[C@@]1(C)CC[C@H](OC(=O)c2ccc(Br)cc2)C(C)(C)C1CC3` (some centres undefined) is -1.28. On the same count and under the same terms, the figure for `Cc1ccc(S[C@]2(C(=O)NCCN3CCOCC3)CC(=O)N(Cc3ccccc3C(F)(F)F)[C@@H]2c2ccc(CO)cc2I)cc1` is -4.24.

With `CCCCN1CC=CC23O[C@@H]4C=CCOC(=O)[C@@H]4[C@H]2C(=O)N(CCCO)[C@@H]3C1=O` (some centres undefined), the z-score is -0.399. The same measure, in the same setting: to `C=C[C@@H](C)[C@H](OC(=O)Nc1ccc(SC)cc1)c1ccc(OCCO)cc1` belongs -1.02; to `O=c1cccc(-c2cccc(Cl)c2)o1`, -4.41.

Regarding `Cc1ccc(S[C@]2(C(=O)NCC(F)(F)F)CC(=O)N(Cc3ccccc3)[C@@H]2c2ccc(CO)cc2)cc1`, the z-score was -1.2.
